Screens (PubChem)
Pf growth 96h: Primary qHTS for delayed death inhibitors of the malarial parasite plastid, 96 hour incubation. 320,000 tested, 6.9% active. P. falciparum luciferase reporter growth, 96 h. Potency, µM (series often up to 28.7 µM), actives largely listed as inhibitors. AID 504834, 2011
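Compounds incubated with erythrocytes infected by luciferase-expressing P. falciparum (2% hematocrit, 0.05% parasitemia final) for 96 hours, 37 C in 5% CO2. Growth inhibition scored as decreased luciferase luminescence.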
HCMV antiviral: qHTS Assay for inhibitors of the human cytomegalovirus (HCMV) | 410,000 tested, 4.5% active | HFF cells, HCMV-luciferase reporter, 72 h; active compounds read low | activity change, negative = inhibition, % at 57.5 µM; in the data active = activity change below about -60%; inconclusive = no clear call, values can overlap the other calls; inactive = above about -39%
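Luciferase read-out from HCMV-luciferase-infected HFFs (MOI 1 PFU/cell) 72 h post infection at 37C; compounds added after 16 h cell attachment; activity normalized between buffer-only basal and Salinomycin (10uM) inhibitor controls.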
Pf growth 48h: Primary qHTS for delayed death inhibitors of the malarial parasite plastid, 48 hour incubation; AID 504832, 2011; Potency, µM (series often up to 28.7 µM), hits mostly inhibitors; P. falciparum luciferase growth in erythrocytes, 48 h; 310,000 tested, 5.9% active
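Luminescence readout; reporter = integrated firefly luciferase in P. falciparum. RBC culture at 2% hematocrit, 0.1% parasitemia final, 37 C/5% CO2; decreased signal taken as growth inhibition.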
Cycloheximide cs: Cycloheximide Counterscreen for Small Molecule Inhibitors of Shiga Toxin; cell reporter, cycloheximide protein synthesis inhibition counterscreen; max response, %; 300,000 tested, 12% active; in the data active = max response mostly above about 13%, no sharp cut-off; inactive = mostly below about 14%; note: read at 38.3 µM for the half of the compounds with a filed dose
Shiga toxin inh: A qHTS for Small Molecule Inhibitors of Shiga Toxin; Vero cells, Shiga toxin protein synthesis inhibition reporter; inhibition, % at 38.7 µM; 290,000 tested, 9.2% active; in the data active = inhibition mostly above about 28%, no sharp cut-off; inactive = mostly below about 43%
Of the large screens only hits and unclear results are named; the others gave an inactive call. The list is not random: actives were taken first. Their share in the collection is about 20%. Unless noted, calls come from the whole dose curve; as a rule, active = well fitted inhibition curve with a large enough effect; inconclusive = small, poorly fitted or top-dose-only effect, or another doubt; inactive = no such curve, though single readings can be large or run the other way.

CC12CCC3C(CCC4CC(O)CCC43C)C1CC=C2c1ccccc1 (stereo not drawn)	none (no result: Pf growth 96h, HCMV antiviral, Pf growth 48h)
O=c1[nH]c(=S)[nH]c(O)c1N=Nc1ccc(-c2ccccc2)cc1[N+](=O)[O-]	Cycloheximide cs 17, Shiga toxin inh 58 (no result: HCMV antiviral)
COC(=O)c1ccccc1NC(NC(=O)c1ccco1)C(=O)c1ccc(C)cc1 (stereo not drawn)	none
O=C(c1cc(COc2ccc(F)cc2F)on1)N1CCCC(c2ccccc2)C1 (stereo not drawn)	HCMV antiviral -63, Cycloheximide cs 19
O=C1[C@H](Cc2ccccc2)NCC=CC[C@H](c2ccco2)N1Cc1ccccc1	none (no result: Pf growth 96h, Pf growth 48h, Cycloheximide cs, Shiga toxin inh)
O=c1c(Cl)nc2cc(Cl)ccc2n1CCNc1ncc(C(F)(F)F)cc1Cl	Pf growth 96h inconclusive, Pf growth 48h 13µM (no result: HCMV antiviral)
Cc1ccc(Nc2ccccc2)nn1	none
COC(=O)c1c(NC(=O)c2ccc([N+](=O)[O-])o2)sc2c1CCN(C(C)C)C2	Pf growth 96h inconclusive, HCMV antiviral inconclusive, Pf growth 48h 15µM, Cycloheximide cs 23
O=S(=O)(Cc1cc(Cl)nc(-c2ccncc2)n1)c1ccccc1	Pf growth 96h inconclusive, HCMV antiviral -65.8, Pf growth 48h inconclusive
COc1cc(-n2c(C)nc3cccnc32)c(Cl)cc1C(=O)O	Pf growth 96h inconclusive, Cycloheximide cs 20
Cc1ccc(N(C)S(=O)(=O)c2cccc(C(=O)NNC(=O)c3ccncc3)c2)cc1	Pf growth 96h inconclusive (no result: Cycloheximide cs, Shiga toxin inh)
COC(=O)[C@H](CC(C)C)NC(=O)N1CCN(c2cccc(C(F)(F)F)c2)CC1	Pf growth 48h inconclusive (no result: Pf growth 96h)
CCc1ccc(-n2nc(CO)c(C(=O)NCCCc3ccccc3)n2)cc1	none (no result: Pf growth 96h, Pf growth 48h, Cycloheximide cs, Shiga toxin inh)
O=C(NCc1ccco1)C1CC(=O)N(c2ccc(F)cc2)C1 (stereo not drawn)	none
COc1ccc(NC(=O)CCc2nc3ccccc3c(=O)[nH]2)cc1S(=O)(=O)N1CCCCC1	none (no result: Pf growth 96h, Pf growth 48h, Cycloheximide cs, Shiga toxin inh)
Cc1cc(C)c(CN2CCC(CO)(CCOc3ccccc3)CC2)cc1C	Pf growth 48h 6.6µM
O=C(CN1C(=O)NC2(CCc3ccccc32)C1=O)NCCc1ccccc1 (stereo not drawn)	none (no result: Cycloheximide cs, Shiga toxin inh)
Cc1cccc(NC(=O)c2c(C)nn(-c3ccccc3)c2Cl)c1	Cycloheximide cs 46.8, Shiga toxin inh 113.3
COC(=O)[C@@]1(Cc2ccc(OC)cc2)[C@H]2c3cc(C(=O)N4CCCC4)n(CCn4cc([N+](=O)[O-])nc4C)c3C[C@H]2CN1C(=O)c1ccccc1	Pf growth 96h 0.586µM, HCMV antiviral -73.6, Pf growth 48h inconclusive
COc1cccc(-n2nnnc2SCC(=O)Nc2ccc(NC(C)=O)cc2)c1	none
CC(=O)/C(C#N)=C1\NC(=O)C(Cc2ccc(C)c(Cl)c2)S1 (stereo not drawn)	HCMV antiviral -92, Cycloheximide cs 16
O=C(Nc1ccc2c(c1)C(=O)NC2=O)c1ccccc1	HCMV antiviral inconclusive
Cc1ccccc1NC(=O)COC(=O)CCSc1ccccc1	none
Cc1ccc(OCC(O)CNC2CCCC2)c(C)c1 (stereo not drawn)	Pf growth 96h 13µM, Pf growth 48h inconclusive
COc1ccc(NC(=O)CSC2=Nc3ccccc3C3=NC(Cc4ccccc4)C(=O)N23)cc1 (stereo not drawn)	none (no result: Pf growth 96h, Pf growth 48h, Cycloheximide cs, Shiga toxin inh)
Cc1c(Cl)cccc1-c1ccc(CNCCSc2nnnn2-c2ccccc2)o1	none (no result: Pf growth 96h, Pf growth 48h, Cycloheximide cs, Shiga toxin inh)
CN1CCc2cc(Cl)c(O)cc2[C@H]2c3ccccc3CC[C@@H]21	Pf growth 96h 9.5µM, Pf growth 48h 12µM (no result: HCMV antiviral, Cycloheximide cs, Shiga toxin inh)
CC1(C)CC2(CCO1)OC(=O)CC2C(=O)Nc1ccccc1Cl (stereo not drawn)	none
COc1ccc(S(=O)(=O)N(CC(=O)NC2CCCC2)c2ccccc2OC)cc1	Pf growth 96h 11.7µM, Pf growth 48h inconclusive
COc1ccc(/C=N/NC(=O)c2nonc2C)cc1	Cycloheximide cs 44, Shiga toxin inh 62
Cc1cccc(C)c1NC(=O)CNC(=O)c1ccc(N2CCCC2)c([N+](=O)[O-])c1	Pf growth 48h inconclusive (no result: Cycloheximide cs, Shiga toxin inh)
O=C(CCS(=O)(=O)c1ccccc1)N1CCN(c2ccccc2)CC1	Pf growth 96h inconclusive, Cycloheximide cs 40, Shiga toxin inh 84 (no result: HCMV antiviral)
Cc1ccc2ncc(NC(=O)c3ccc(F)cc3)c(=O)n2c1	none (no result: Pf growth 48h)
O=C(O)c1cc(S(=O)(=O)Nc2ccc3cn[nH]c3c2)ccc1Cl	none (no result: Pf growth 96h, Pf growth 48h, Cycloheximide cs, Shiga toxin inh)
COc1ccc2oc(=O)c(C(=O)NCc3ccc(C)cc3)cc2c1	HCMV antiviral -100
Cc1[nH]c(C)c(S(=O)(=O)N2c3ccccc3CC2C)c1C(=O)N1CCCCC1 (stereo not drawn)	Pf growth 96h 14.7µM
